This is part of a sample that, as a whole, favours compounds with a hit. Of some 79,000 tested, about 15% had one in any assay. Values without a mark were called inactive. The source made the active and inactive calls. Cut-off read from the data, not from the text of the source: active = growth inhibition above about 70%; inactive = the rest. Where a SMILES comes first, the peptide text is derived from it. [ ]: non-standard residue; d: D form. The star is where a group is joined. Cbz = O=C(OCc1ccccc1)*; Dha = C=C(N)C(=O)O
Assays:
[1] = NCI Yeast Anticancer Drug Screen. Data for the rad50 strain (AID 155);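 note: 0% = growth of vehicle-only cultures of the same strain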; settings: S. cerevisiae rad50 strain growth inhibition; at 50.0 µM; hits give high values
Method in brief: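 Growth of the mutant yeast was measured after compound exposure and referenced to vehicle-treated cultures.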

[2] = NCI Yeast Anticancer Drug Screen. Data for the mec2-1 strain (AID 157); settings: S. cerevisiae mec2-1 strain, at 50.0 µM, hits give high values
Method in brief: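 Compounds were applied to mec2-1 yeast cells. Their growth was then compared with that of vehicle-treated cultures to give growth inhibition.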

[3] = NCI Yeast Anticancer Drug Screen. Data for the sgs1 mgt1 strain (AID 161);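 note: 0% = growth of cultures given vehicle only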; settings: S. cerevisiae sgs1 mgt1 strain, at 50.0 µM, hits give high values
Method in brief: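 Yeast cells carrying a defined DNA-repair defect were exposed to test compounds. Growth inhibition was measured relative to vehicle-treated controls.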

[4] = NCI Yeast Anticancer Drug Screen. Data for the cln2 rad14 strain (AID 165);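 note: 0% = growth equal to vehicle treated cultures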; settings: S. cerevisiae cln2 rad14 strain, at 50.0 µM, hits give high values
Method in brief: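 Strain: cln2 rad14 yeast, altered in cell cycle control and DNA damage repair. Read-out: growth inhibition vs vehicle.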

[5] = NCI Yeast Anticancer Drug Screen. Data for the bub3 strain (AID 167); settings: S. cerevisiae bub3 mutant strain, at 50.0 µM, hits give high values
Method in brief: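 Whole-cell yeast assay. The mutant strain was incubated with compounds, and growth inhibition was determined by comparison with vehicle-treated cells.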

[6] = NCI Yeast Anticancer Drug Screen. Data for the mlh1 rad18 strain (AID 175); settings: S. cerevisiae mlh1 rad18 strain growth inhibition; at 50.0 µM; hits give high values
Method in brief: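 A repair-deficient yeast strain is exposed to test compound, and growth is scored relative to vehicle-treated controls.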

Compound | growth inhibition [1] | growth inhibition [2] | growth inhibition [3] | growth inhibition [4] | growth inhibition [5] | growth inhibition [6]
CCCOP(=O)(CCCP(=O)(OCCC)OCCC)OCCC | -8.4% | -9.6% | 0.5% | -25.6% | 6.2% | -12.5%
CN1C(=O)C(O)Nc2ncncc21 (configuration not stated) | -5.15% | -19.9% | -4.55% | -45.7% | 2.45% | -33.2%
COc1cccc(C2ON=C(c3ccccc3)N2C23CC4CC(CC(C4)C2)C3)c1 (configuration not stated) | 8.5% | -3.4% | -34.2% | -6.7% | 10.1% | 14.9%
CCCCCCCCNC(=O)c1ccccc1C(=O)O | 1.6% | 14.9% | 51.2% | -32.8% | 44.6% | 13.4%
Oc1c(Cl)cc(Cl)cc1C1Nc2ccccc2-n2cccc21 (configuration not stated) | -5.2% | -11.8% | 0.4% | 8.95% | 9.25% | 8.2%
O=NN(CCCl)C(=O)NC1CCC(C(=O)O)CC1 (configuration not stated) | 29.6% | -2.05% | -6.65% | -7.8% | -0.75% | 2.4%
C[C@H]1C(=O)OCN1C(=O)OCc1ccccc1 | 0.05% | 16.4% | 12.3% | -6% | 12.6% | -0.5%
OCC(O)C(O)C(O)c1nn(-c2ccccc2)c2nc3ccccc3nc12 (configuration not stated) | 3.6% | 1.3% | 3.4% | 7.15% | 11.3% | 17.2%
Cc1n[nH]c2ccccc2c1=O | -4.85% | -17.9% | -21.6% | -18.1% | -23.6% | -9.95%
COCOc1ccc(C=O)cc1 | 9.75% | 13.1% | -14.3% | -4.6% | -14.1% | -5.65%
COC1OC(CCl)C(Cl)C(Cl)C1O (configuration not stated) | 17.7% | -7.85% | 4.55% | -44.2% | 5.9% | 4.8%
C=C(NC(=O)C(C)NC(=O)OCc1ccccc1)C(=O)N1CCCC1C(=O)NC(C)C(=O)NC (configuration not stated) (Cbz-A[Dha]PA-NHMe; configuration not given here) | 3% | -3.95% | -5.05% | 3.4% | -4.35% | -2.4%
COc1cc(C(c2cc3c(cc2OC(C)=O)OCO3)C(C(C)=O)C(C)=O)cc(OC)c1OC (configuration not stated) | 3.55% | 27.8% | -5.1% | -4% | 4.35% | -1.8%
COc1cc(CSCC(=O)O)ccc1O | 8.95% | 7.15% | 10.3% | -19.4% | -19.6% | -23.8%
CC1=NNC(=O)C2CCC(=O)N12 (configuration not stated) | 14.8% | 1% | 7.15% | 11.1% | 12.1% | 22.8%
C=CC(C)(C)[C@@]12CC3C(=O)N[C@@H](Cc4ccccc4)C(=O)N3[C@@H]1N(C(C)=O)c1ccccc12 (some centres not stated) | 73.2% (active) | 12.2% | 16.7% | 50.5% | 45.6% | 53.1%
CCCCCCCCCCCC(=O)Nc1ccc(C(C)C)cc1 | 4.75% | -7.6% | -13.3% | 18.3% | 21.2% | -12.8%
C[n+]1ccc(CCC(=O)Nc2ccccc2)cc1 | 3.65% | 24.3% | -4.35% | 0.3% | 25.6% | 3%
COc1ccc(-c2cc(=O)cc(C(N)=O)o2)cc1 | -1.1% | -1% | 4.6% | -13.8% | 11.2% | 17.2%
C/C(C#CC1=CCCCC1)=N\Nc1ccc([N+](=O)[O-])cc1[N+](=O)[O-] | -3.45% | -24.4% | -8.1% | -4.3% | -7.75% | 1.1%
O=C(O)c1cnc(Cl)c(Br)c1 | -12.1% | -3.35% | 6.7% | -17.9% | -27.1% | 2.5%

Compound | growth inhibition [1] | growth inhibition [2] | growth inhibition [3] | growth inhibition [4] | growth inhibition [5] | growth inhibition [6]
C=CCc1cc(C(C)=O)ccc1O | 2.75% | -14.5% | -9.75% | -19.2% | -8.95% | -11.7%
CC(COCc1ccccc1)C1OC(C)(C)OC(C#N)C1C (configuration not stated) | -1.05% | -1.4% | -4.8% | -20.4% | 11.7% | 14.3%
c1ccc(C2=C(c3ccccc3)CSSC2)cc1 | 46.4% | 34.6% | 79.8% (active) | 46.6% | 41.7% | 93.5% (active)
COc1ccc2cccc(C(=O)O)c2c1 | 1.3% | -10.3% | -6.5% | 3.35% | -15.6% | -21.6%
Cc1ccc(S(=O)(=O)/C(C#N)=C\N2CC(=O)NC2=S)cc1 | -20.1% | -21.1% | -23.2% | -10.3% | -13.9% | -25.6%
CC(O)CCC(C)O (configuration not stated) | -19.1% | -24.2% | -4.5% | -4.95% | 1.85% | 10.2%
c1ccc2cc3c(cc2c1)oc1cc2ccccc2cc13 | -14.1% | -9.05% | -4.8% | -6.1% | -5.7% | -10%
CC(C)C(Br)C(=O)N1CCOCC1 (configuration not stated) | -0.4% | -17.9% | -5.2% | -20.6% | -9.6% | -5.15%
CCN(CC)c1ccccc1C | 21.1% | 9.9% | -5.2% | -4.95% | 2.25% | -0.2%
CCCCCCC1N(C(C#N)c2ccccc2)CCCN1C(C#N)c1ccccc1 (configuration not stated) | 19.8% | 14.2% | 16.6% | 7.6% | 2.4% | 36.4%
Cn1nnc2c1C(=O)c1ccccc1C2=O | 0.6% | -14% | 29.4% | -50.3% | -8.5% | -0.7%
N#C/C(=C\c1cc(Br)cc(Br)c1O)c1ccc([N+](=O)[O-])cc1 | -2.7% | -10.9% | -6.8% | 17.1% | 22.3% | -2.6%
CCCCCCCOc1ccc(C2=C(c3ccccc3)C(=O)C(c3ccccc3)=C2c2ccccc2)cc1 | 22.4% | 3.3% | 8.3% | 15.9% | 3.95% | 2.4%
CCCCC(/C=C(/C)C(=O)O)CC (configuration not stated) | 6.9% | 1.6% | 3.9% | -1.8% | 3.3% | 0.9%
CN1c2ccccc2C(=O)NC12CCN(CCCC(=O)c1ccc(F)cc1)CC2 | 6.6% | 6.95% | 46.8% | 35.6% | 21.9% | 7%
O=C1C2C3C=CC(O3)C2C(=O)N1CCN1CCCCC1 (configuration not stated) | -0.75% | -4.8% | -0.65% | 6.5% | -2.15% | -6.05%
Cn1c(COC(=O)NC2CCCCC2)c(COC(=O)NC2CCCCC2)c2ccc3cc(C=O)ccc3c21 | 5.95% | 7.85% | -14.5% | -3.95% | -10.4% | -27.3%
O=C(O)c1ccc(NC(NC(=O)C(C(F)(F)F)C(F)(F)F)(C(F)(F)F)C(F)(F)F)cc1 | 20.2% | 14.4% | 8.9% | 1.2% | 11.2% | 14.4%
N#CCCCOc1ccccc1 | -14.2% | -13.6% | 16.4% | -6.7% | -2.05% | 5.4%
COc1ccc(Br)c(C=O)c1NC(C)=O | 22.7% | 11.4% | 38.1% | -1.3% | -8.25% | -4.1%
CCN(CC)CCC(=O)N1CCc2c([nH]c3ccccc23)C1c1cccnc1 (configuration not stated) | -26.9% | -18.9% | -3.95% | -6.7% | -0.1% | -28.2%
